CHX counter: affects cycloheximide protein synthesis inhibition readout, counter-screen. cell reporter, cycloheximide protein synthesis inhibition counterscreen. max response, %. 300,000 compounds, 12% hits. AID 2314; in the data active = max response mostly above about 13%, no sharp cut-off; inactive = mostly below about 14%; also: read at 38.3 µM for the half of the compounds with a filed dose; 0% is about no effect
Pf growth 48h: P. falciparum growth inhibition at 48 hours (one generation); Potency, µM (top dose mostly 28.7 µM), without a hit: at the top dose activity change, negative = inhibition, most hits filed as inhibitors; P. falciparum luciferase growth in erythrocytes, 48 h; AID 504832; 310,000 compounds, 5.9% hits; also: potency is read from the fitted curve at half-maximal effect; % is scaled to controls: 0 for no effect and ±100 for the full control effect
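Here the parasites carry a stable luciferase gene and grow inside erythrocytes in Albumax-based RPMI medium with compound for one erythrocytic cycle. Activity is scored as loss of luminescent signal.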
Shiga toxin inh: Shiga toxin inhibition; Vero cells, Shiga toxin protein synthesis inhibition reporter; inhibition, % at 38.7 µM; 290,000 compounds, 9.2% hits; in the data active = inhibition mostly above about 28%, no sharp cut-off; inactive = mostly below about 43%; also: 0% is about no effect
LASV entry inh: Lassa virus entry inhibition; Lassa virus pseudotype entry inhibition, cell reporter; Potency, µM (highest dose often 37.9 µM), for inactives: at the top dose activity change, negative = inhibition, hits mostly inhibitors; 300,000 compounds, 1.2% hits; AID 540256; calls by dose curve; tested in HEK293 cells; also: potency is read from the fitted curve at half-maximal effect; % is scaled to controls: 0 for no effect and ±100 for the full control effect; nearly all actives have a fitted effect of over 50% in size
Pf growth 96h: inhibits malaria parasite growth, 96 h. P. falciparum luciferase reporter growth, 96 h. Potency, µM (titrated, usually from 28.7 µM), for inactives: at the top dose activity change, negative = inhibition, usual class: inhibitors. 320,000 compounds, 6.9% hits; also: potency is read from the fitted curve at half-maximal effect; % is scaled to controls: 0 for no effect and ±100 for the full control effect
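Luminescence readout: decreased luciferase signal marks inhibited growth of reporter-expressing P. falciparum in infected red cells (2% hematocrit, 0.05% parasitemia final), exposed to compound two generations (96 h, 37 C, 5% CO2).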
MARV entry inh: inhibitors of Marburg virus binding or cell entry | Marburg virus pseudotyped entry inhibition, cell reporter | Potency, µM (titrated, usually from 37.8 µM), inactives show top-dose activity change, negative = inhibition, hits mostly inhibitors | 300,000 compounds, 1.8% hits; calls by dose curve; tested in HEK293 cells; also: potency is read from the fitted curve at half-maximal effect; % is scaled to controls: 0 for no effect and ±100 for the full control effect
* hit, by the source's call; ? = inconclusive; . = no result given; [ ] = dose if it differs, or a comment. In the library only some 19% were active in any assay of this set; here they are far more common. Unless noted, calls follow the shape of the dose curve; as a rule, active = well fitted inhibition curve with a large enough effect; inconclusive = small, poorly fitted or top-dose-only effect, or another doubt; inactive = no such curve, though single readings can be large or run the other way.

SMILES | CHX counter | Pf growth 48h | Shiga toxin inh | LASV entry inh | Pf growth 96h | MARV entry inh
Cc1ccc(C)n1-c1ccc(-c2ccnc(N)n2)cc1 | 24* | ? | 28 | ? | ? | ?
Nn1c(SCC(=O)Nc2ccc(S(N)(=O)=O)cc2)nnc1-c1ccco1 | -4 | -19% | -10 | -2% | 13µM* | 5%
Cc1nc(SCc2ccccc2)c(C(F)(F)F)c(=O)[nH]1 | 0 | 8% | 6 | 13% | 5.2µM* | 2%
c1ccc2[nH]c(C3CC3)nc2c1 | -2 | 2% | 1 | 1%[46.1 µM] | 27% | 7%[46.1 µM]
COc1ccc(Br)cc1/C=C/C(=O)c1ccc(NC(C)=O)cc1 | -6 | -85% | -16 | 4µM* | 288% | ?
COc1ccc(-c2cc3nc4n(c(=O)c3s2)CCC4)cc1 | 33* | 36% | 91* | ? | ? | 1.6µM*
O=C(C1CCCCC1)N1C[C@H](O)[C@H](n2cc(-c3ccc(F)cc3)nn2)C[C@@H]1c1ccc(Cl)cc1 | . | . | . | . | . | 7.9µM*
CC(C)CC(=O)Nc1ccc(N2CCOCC2)cc1 | 16 | 36% | 89* | 2% | . | 23%
O=C(COc1ccc(S(=O)(=O)N2CCCC2)cc1Cl)NC1CCCC1 | 3 | 9.3µM* | 18 | -18% | . | -18%
Clc1ccccc1-c1nnc2sc(-c3cccs3)nn12 | 1 | ? | 2 | -3% | . | 11%
CC(OC(=O)C1CSC2(C)CCC(=O)N12)C(=O)Nc1ccc(F)cc1 (centres undefined) | . | -18% | . | . | 13% | .
COc1cccc(CN(C)Cc2cc(=O)oc3c(C)c(C)ccc23)c1 | 16* | 6% | 3 | . | 14% | .
COc1ccc(OC)c(C(=O)COC(=O)c2cc(C)oc2C)c1 | 1 | ? | 14 | -34% | -4% | -12%[46.1 µM]
OC1C2(Cc3ccccc3)CN3CCN(C2)CC1(Cc1ccccc1)C3 (centres undefined) | 2 | ? | 3 | ? | 0.93µM* | -20%
COc1ccc(N2C(=O)/C(=C/N(C)C)NC2=S)cc1 | 1 | 3% | -3 | -1% | -2% | -5%[46.1 µM]
C=CCN(C(=O)c1cccc(C(F)(F)F)c1)C1(C(=O)Nc2ccccc2)CCN(C(C)C)CC1 | -4 | ? | -9 | -2% | 7.4µM* | ?
O=C(COc1ccc([N+](=O)[O-])cc1)Nc1ccc(NC(=O)c2ccccc2)cc1 | -1 | 2% | 3 | 3% | -34% | -1%
CC(/C=N/NC(=O)c1nnn(-c2nonc2N)c1C(C)C)=C\c1ccccc1 | 29* | 44% | 92 | . | 12% | .
Cc1cccc(N2CCN(C(=O)C(NS(=O)(=O)c3cccs3)c3ccccc3)CC2)c1C (centres undefined) | 4 | ? | -9 | 2.6µM* | . | -29%
COc1ccc(-n2c(=S)[nH]c3cc(C(=O)Nc4cc(OC)c(OC)c(OC)c4)ccc3c2=O)c(OC)c1 | 10 | ? | -12 | 2% | -16% | ?
CCCN(CCC)S(=O)(=O)c1ccc(C(=O)Nc2ccc(S(=O)(=O)Nc3nnc(CC)s3)cc2)cc1 | -1 | 12µM* | -7 | -20% | ? | 13%
CCN1CCN(c2ccc(S(=O)(=O)N3CCCCC3)cc2NC(=O)/C=C/c2ccc(OC(F)F)cc2)CC1 | . | 9.3µM* | . | 6.3µM* | 4.1µM* | ?
O=C(CNS(=O)(=O)c1ccc2ccccc2c1)OCC(=O)c1ccc(Br)s1 | -1 | 23% | 15 | 11% | . | 20%
Cc1cc(=O)n2nc(N3CCC(C(=O)NC4CCCc5ccccc54)CC3)sc2n1 (centres undefined) | -6 | ? | -17 | 3% | 0.59µM* | 5%
CCOC(=O)c1[nH]nc(C(=O)c2ccc(Br)cc2)c1O | 14 | 0% | 63* | 10% | 15% | 0%
SMILES | CHX counter | Pf growth 48h | Shiga toxin inh | LASV entry inh | Pf growth 96h | MARV entry inh
Cc1ccc(Nc2nnc(SCC(=O)c3ccc(Br)s3)s2)c(C)c1 | 8 | -4% | 17 | -4% | 1µM* | ?
O=C(COc1nsnc1N1CCOCC1)N/N=C/c1ccccc1O | 55 | ? | 14 | ? | -89% | ?
O=C(COc1ccc([N+](=O)[O-])cc1)Nc1ccc2c(c1)nc1n2CCOC1 | -2 | 5% | -9 | . | ? | .
O=C(Nc1ccc([N+](=O)[O-])cc1)C(=O)Nc1cccc(C(=O)O)c1 | -6 | ? | -14 | . | 38% | .
CN1CCN(Cc2nc3ccccc3n2C)CC1CCO (centres undefined) | -2 | ? | -17 | . | 0% | .
COc1ccc(-c2n[nH]c(C)c2-c2ccc(Cl)cc2)c(O)c1 | 1 | 8.3µM* | -11 | ? | 10µM* | -14%
CCN(CC)C(=O)CN1CCN(c2ncccn2)CC1 | 14 | 37% | -6 | 5% | -4% | -2%
COCCn1c(=NC(=O)c2ccc(S(=O)(=O)N3CCc4ccccc4C3)cc2)sc2cc(OC)ccc21 | -4 | ? | -5 | 0% | 5.2µM* | -7%
C=C(C)Cn1c(N2CCC(Cc3ccccc3)CC2)nc2c1c(=O)[nH]c(=O)n2C | -4 | 13µM* | -3 | ? | ? | ?
CC(C)(C)OC(=O)COc1ccc(/C=N/NC(=O)CN2CCCCC2)cc1 | 45* | 135% | 88* | . | 57% | .
COc1ccc(CC(=O)Nc2cc(S(=O)(=O)N3CCCC3)ccc2Cl)c(OC)c1 | . | ? | . | . | 15µM* | .
O=C(COc1ccc(Cl)cc1Cl)Nc1cccnc1 | 45* | 76% | 86* | -29%[46.1 µM] | 20% | ?
CCOc1ccccc1C1CC(=O)Nc2cc(OC)c(OC)cc21 (centres undefined) | 1 | -11% | -18 | -23% | -19% | -6%
Cc1ccccc1NC(=O)C1CC(=O)N(c2ccc3c4c(cccc24)CC3)C1 (centres undefined) | -1 | 15% | -8 | -4% | 42% | -10%
COc1ccc(C(=O)Oc2cc(C)[nH]c(=O)c2[N+](=O)[O-])cc1 | -2 | 27% | -11 | ? | -8% | 16%
Cc1csc(NC(=O)c2ccc(C)c(S(=O)(=O)N3CCCCC3)c2)n1 | 2 | 3.3µM* | 3 | -24% | 4.1µM* | -30%
COc1ccc(CCNC(=O)c2sc(=S)n(C)c2N)cc1 | -3 | 15% | -18 | -1% | 1.9µM* | -25%[46.1 µM]
O=C(Cn1cnc2c(cnn2-c2ccccc2)c1=O)N1CCOCC1 | 7 | 7% | -11 | . | 11% | .
COc1cc2c(c(O)c1OC)-c1c(cc(OC)c(OC)c1OC)C[C@@H](C)[C@@H](C)C2 | 2 | 13µM* | -14 | . | ? | .
